Hits are enriched below; roughly 2.6% of the tested compounds scored in any of these assays.
PME-1 primary: blocks human protein phosphatase methylesterase 1. inhibition, % at 5.9 µM. actives 0.53% (n = 320,000). Q9Y570. AID 2130. recombinant PME-1, FP-Rh probe fluorescence polarization;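 active = inhibition above the campaign mean of all compounds plus 3 SD, cut at about 26% in these data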;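 also: competitive labeling of PME-1 active site by serine hydrolase directed probe; 0% = PME-1 with DMSO and 100% = wells lacking PME-1 enzyme; inhibitors block probe labeling so polarization falls and inhibition rises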
SIAE inh: human SIAE inhibition, primary screen; Q9HAT2; SIAE FP-Rh probe binding, fluorescence polarization; inhibition, % at 9.66 µM; actives 0.69% (n = 370,000);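 active = inhibition above a cutoff: mean of compounds within the control limits plus 3 SD of those, cut at about 17% in these data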;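 also: 0% = plate median of compound wells and 100% = probe without SIAE protein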
Fam108B inh: Fam108B inhibition, counter-screen for RBBP9 inhibitors. inhibition, % at 9.51 µM. recombinant Fam108B, FP-Rh probe fluorescence polarization. actives 0.33% (n = 300,000);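 active = inhibition above the screen mean inhibition plus 3 SD, computed separately per campaign, cut at about 18% in these data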;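 also: inhibitors lower polarization as less probe binds the enzyme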
PAD4 inh: PAD4 (human) enzyme inhibition | recombinant PAD4, RCA probe fluorescence polarization | inhibition, % at 6.36 µM | actives 0.41% (n = 330,000) | Q9UM07;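 active = percent inhibition above a cutoff equal to the mean of all tested compounds plus 3 SD, cut at about 15% in these data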;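 also: 0% = PAD4 with RCA probe and DMSO and 100% = probe without PAD4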
Target sequence (Q9UM07 whole entry, looked up): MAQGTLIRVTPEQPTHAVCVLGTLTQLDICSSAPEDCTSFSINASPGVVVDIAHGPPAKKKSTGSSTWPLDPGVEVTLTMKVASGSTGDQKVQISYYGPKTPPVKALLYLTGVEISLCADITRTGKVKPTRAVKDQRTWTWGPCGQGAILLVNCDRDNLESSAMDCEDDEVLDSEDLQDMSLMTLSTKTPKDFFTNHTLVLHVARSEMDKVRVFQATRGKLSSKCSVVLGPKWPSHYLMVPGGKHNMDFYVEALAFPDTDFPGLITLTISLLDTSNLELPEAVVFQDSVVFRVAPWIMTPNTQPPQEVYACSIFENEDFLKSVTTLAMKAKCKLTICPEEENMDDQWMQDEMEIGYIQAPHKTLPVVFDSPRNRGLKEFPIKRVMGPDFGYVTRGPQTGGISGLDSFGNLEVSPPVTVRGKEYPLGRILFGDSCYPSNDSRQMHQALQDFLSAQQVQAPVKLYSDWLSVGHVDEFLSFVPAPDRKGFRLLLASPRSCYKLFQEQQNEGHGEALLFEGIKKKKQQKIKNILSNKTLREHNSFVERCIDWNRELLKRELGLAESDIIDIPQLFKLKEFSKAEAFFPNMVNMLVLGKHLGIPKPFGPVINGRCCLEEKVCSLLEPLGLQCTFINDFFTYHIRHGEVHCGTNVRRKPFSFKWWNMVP
TCR CD3 inh: human TCR-CD3 binding inhibition; TAMRA-labeled TCR probe fluorescence, biochemical; AID 651800; actives 0.37% (n = 360,000); inhibition, % at 9.4 µM; in the data active = inhibition above about 19%;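 also: recombinant mutant TCR 2C K166C tagged with TAMRA read by polarization; 0% = receptor in buffer alone and 100% = receptor with positive control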
PRMT1 FP inh: blocks human protein arginine methyltransferase 1. actives 1.3% (n = 370,000). inhibition, % at 2.79 µM. recombinant PRMT1, activity-based probe fluorescence polarization. Q99873;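 active = inhibition above about 21% made by adding two undisclosed values, limit read from the data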
SIAE confirm: human SIAE inhibition, confirmation; shares compounds with SIAE inh; SIAE FP-Rh activity-based probe, fluorescence polarization; inhibition, % at 9.66 µM; actives 13% (n = 2,300);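 active = mean inhibition of the replicates above the hit cutoff set in the primary screen, cut at about 17% in these data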;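 also: 0% = SIAE with DMSO and probe and 100% = probe without SIAE; inhibitors lower polarization as more probe stays unbound to SIAE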
* = called active by the depositor; . = no result given.

SMILES	PME-1 primary	SIAE inh	Fam108B inh	PAD4 inh	TCR CD3 inh	PRMT1 FP inh	SIAE confirm
CN=C1S/C(=C/c2cc(C)n(-c3cc(C)ccc3OC)c2C)C(=O)N1C	.	2	.	.	.	0	.
O=C(OCc1ccc(CSc2nnc(-c3cccc4ccccc34)o2)cc1)c1ccc(F)cc1	.	3	.	.	.	-5	.
O=C(CC1CCCC1)N[C@@H](Cc1cccnc1)C(=O)N1CCC[C@H]1C(=O)NCCc1ccccc1Cl	.	1	.	.	-4	5	.
CCOC(=O)c1sc2ccc(S(=O)(=O)N3CCCCC3)cc2c1N	-6	21*	0	-4	4	1	-2
COc1ccccc1-n1c(C)nc2cc(C(=O)O)ccc21	-3	17*	1	6	8	1	-2
COc1cccc(/C=C2/SC(=S)N(CC(=O)NNC(=O)c3ccccc3OC)C2=O)c1	-1	-5	3	-1	17	3	.
O=S(=O)(O)c1cc(O)ccc1O	0	3	5	-2	-1	9	.
COC(=O)CCCCCc1ccc(C(C)=O)s1	4	17*	1	-3	3	-1	6
COc1ccc(CC(C(=O)Nc2ccc(OC)cc2)c2nn[nH]n2)cc1 (centres undefined)	-2	26*	3	-1	-9	-3	1
Cc1ccc(N/N=C(\C#N)C(N)=S)c(C)c1	93*	54*	5	1	7	0	0
O=c1[nH]c(C2CCN(S(=O)(=O)c3cccc(C(F)(F)F)c3)CC2)nc2c1nnn2Cc1cccc(F)c1	11	-8	-2	1	4	-1	.
COc1cc(CNCCN2CCOCC2)ccc1OCc1cccc(Cl)c1	1	17*	-2	-1	-15	-1	-6
COCCNc1nc(NCC2CCCCC2)c2sc(-c3ccccc3)cc2n1	.	20*	.	.	-4	-6	32*
COC(=O)C1CN(Cc2cn(Cc3ccc(C)cc3)nn2)CCS(=O)(=O)N1Cc1ccccc1 (centres undefined)	.	-9	.	.	.	-7	.
Cc1nnc(N(C)C(=O)c2ccccn2)s1	-5	32*	-3	-2	3	1	4
Cc1ccccc1N1CCN(C2=NC(=O)/C(=C/c3cn[nH]c3-c3ccccc3)S2)CC1	-3	24*	-2	-9	8	0	-6
CCN(CC)S(=O)(=O)c1ccc(C(=O)NCc2ccc3c(c2)OCO3)cc1	4	7	2	-4	2	3	.
COC(=O)[C@]12C[C@H](CC(=O)NCc3ccccc3)C(=O)N(CCc3ccc(OC)c(OC)c3)C1=C[C@H](C(C)C)O[C@@H]2C1CC1	.	4	.	.	.	2	.
CC(=O)Nc1cc(NC(C)=O)cc(C(=O)NCC2(N3CCOCC3)CCCCC2)c1	.	21*	.	.	3	-1	-3
COc1ccc(-n2c(CN3CCN(c4ccccc4OC)CC3)nc3ccc([N+](=O)[O-])cc3c2=O)c(OC)c1	.	11	.	.	8	-1	.
C(=C\c1ccccc1)/CSc1nnc(COc2ccccc2)n1Cc1ccco1	.	-2	.	.	.	2	.
O=C(CC1CCCC1)N1CC[C@H]2[C@H](CCCN2Cc2cc(F)cc(F)c2)C1	.	2	.	.	.	-2	.
O=[N+]([O-])c1cc(C=NN2CCN(Cc3ccccc3Cl)CC2)ccc1Cl	.	6	.	.	.	5	.
O=C(NNS(=O)(=O)c1ccc([N+](=O)[O-])cc1)c1ccc2ccccc2c1O	.	19*	.	.	-7	1	2
O=C(CCC(=O)N(CC(=O)NC1CCCC1)c1cccc(F)c1)Nc1nccs1	-4	18*	1	0	5	1	-2
SMILES	PME-1 primary	SIAE inh	Fam108B inh	PAD4 inh	TCR CD3 inh	PRMT1 FP inh	SIAE confirm
CCOc1ccc2[nH]c3c(NCCc4ccc(OC)c(OC)c4)ncnc3c2c1	6	19*	9	-3	-10	6	14
Cc1nc2c(C)cccc2cc1C(=O)N/N=C/c1ccc(C(=O)O)cc1	-4	-4	-4	-9	4	-3	.
CCc1cc(/C(Cc2csc(C)n2)=N/O)c(O)cc1O	16	19*	11	-1	-5	-1	14
N#Cc1cccc(NC(=O)CSc2sc3c(O)cc(=O)[nH]c3c2C#N)c1	-18	-42	0	-3	11	19	.
CCc1ccccc1NC(=O)[C@@H]1CCCN1S(=O)(=O)c1cccc2cccnc12	.	1	.	.	.	0	.
CN(C)C(=S)N=Nc1[nH]c2ccccc2c1O	4	21*	-3	-18	-3	1	-9
COC(=O)c1cccc(Cn2ccc3ccc(-c4ccc5ccn(C(=O)C6CCC6)c5c4)cc32)c1	.	3	.	.	.	1	.
O=C(CSc1nc2ccccc2nc1N1CCCC1)N1CCN(c2cccc(C(F)(F)F)c2)CC1	.	5	.	.	.	0	.
C=CCN1C(=O)[C@H](CC(=O)N2CCSCC2)[C@@]2(C(=O)OCC)CCCC=C12	.	-1	.	.	.	-3	.
O=C(NNC(=O)c1cc2ccccc2cc1O)Nc1ccccc1F	15	5	4	-6	13	3	.
CCCCNC(=O)Nc1ccccc1C(=O)Nc1ccc(OC)cc1	-4	50*	-2	-5	-5	1	2
Nc1cc(N)cc(-c2nc3ccccc3o2)c1	6	25*	3	-14	0	-2	2
Cc1cc(C)cc(NC(=O)CSc2nnc(-c3ccccc3)n2N)c1	-6	-4	-3	-6	9	-5	.
CS(=O)(=O)N(CC(=O)NCCSCc1c(F)cccc1Cl)c1ccc2c(c1)OCO2	6	18*	1	-6	-7	3	7
Cc1ccc2nc(CN(C)C(=O)[C@@H](Cc3ccccc3)NC(=O)[C@H]3O[C@@H](n4cnc(C(N)=O)n4)[C@H](O)[C@@H]3O)[nH]c2c1	.	68*	.	.	-1	-4	74*
COc1ccc(-c2nn(-c3ccccc3)cc2/C=N/Nc2ccc3ccccc3n2)cc1OC	9	19*	3	-1	4	1	8
O=C(Cc1c[nH]c2ccccc12)Nc1ccc(Nc2cccnc2)c(-c2ccc(-c3ccccc3)cc2F)c1	.	22*	.	.	0	9	-2
O=C(Cn1c(=S)[nH]c2ncccc2c1=O)NCCc1ccccc1	0	36*	2	-1	-8	-2	-3
CCOC(=O)c1c(C)[nH]c(C(=O)NCCc2ccc(OC)c(OC)c2)c1C	-11	22*	-1	4	3	-2	-2
O=C(N/N=C\c1ccccc1OCc1ccccc1)c1ccco1	0	-10	-1	4	-8	2	.
CCn1c(COc2ccccc2)nnc1SCC(=O)Nc1ccc(S(=O)(=O)Nc2cc(C)nc(C)n2)cc1	.	-2	.	.	.	-4	.
Nc1nc(NCc2ccco2)nc(N2CCCCC2)c1[N+](=O)[O-]	3	19*	3	-3	6	0	1
